# Source: PubChem
# TEAD-YAP inh = TEAD-YAP interaction inhibition, primary screen, TEAD-YAP interaction inhibitor project, luminescence, HEK-TIYL cells | TEAD-Gal4/YAP UAS-luciferase luminescence | inhibition, % at 9.12 µM | 1.4% of 640,000 active; in the data active = inhibition above about 32%;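 also: 0% = median of test compound wells and 100% = reference inhibitor wells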
# FBW7 activator = FBW7 E3 ligase activators, primary screen, biochemical, AlphaScreen, human; F-box/WD repeat-containing protein 7 (Homo sapiens), Q969H0; AlphaScreen FBW7–phospho-cyclin E peptide binding, activator screen; normalized activity (activation), % at 26.1 µM; 0.13% of 650,000 active; AID 1259310, 2017; in the data active = normalized activity above about 1.9%;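 also: purified mutant Fbw7 with reduced substrate affinity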
# MITF inh = MITF inhibitors, primary screen, biochemical, AlphaScreen, human. AlphaScreen MITF homodimerization, bead proximity signal. Microphthalmia-associated transcription factor (Homo sapiens), O75030. inhibition, % at 2.6 µM. AID 1259374, 2018. 0.91% of 650,000 active; in the data active = inhibition above about 50%;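 also: 0% = vehicle wells with protein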
# Target sequence (O75030 whole entry, looked up): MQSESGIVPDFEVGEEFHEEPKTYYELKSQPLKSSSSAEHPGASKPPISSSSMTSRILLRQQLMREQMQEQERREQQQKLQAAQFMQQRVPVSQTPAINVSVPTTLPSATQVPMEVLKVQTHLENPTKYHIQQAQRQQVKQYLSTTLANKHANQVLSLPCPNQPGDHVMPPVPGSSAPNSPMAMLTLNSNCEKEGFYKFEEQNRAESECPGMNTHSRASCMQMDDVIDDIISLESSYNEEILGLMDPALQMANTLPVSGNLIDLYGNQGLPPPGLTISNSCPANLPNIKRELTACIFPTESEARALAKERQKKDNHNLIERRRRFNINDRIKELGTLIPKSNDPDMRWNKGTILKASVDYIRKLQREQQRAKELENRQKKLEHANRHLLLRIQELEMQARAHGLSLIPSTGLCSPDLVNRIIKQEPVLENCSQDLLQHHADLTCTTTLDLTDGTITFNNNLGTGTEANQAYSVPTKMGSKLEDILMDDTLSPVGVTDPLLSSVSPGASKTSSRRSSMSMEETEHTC
# GPR151 ag = activators of human GPR151, primary screen, cell-based, PathHunter beta-arrestin, luminescence. G-protein coupled receptor 151 (Homo sapiens), Q8TDV0. PathHunter beta-arrestin GPR151 cells. activation, % at 11.2 µM. 1% of 650,000 active. AID 1508602, 2020; in the data active = activation above about 4.9%;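 also: 0% = median of compound wells and 100% = cells with positive control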
# MITF inh conf = MITF inhibitors, retest of hits, confirmation, biochemical, AlphaScreen, triplicate. shares compounds with MITF inh. AlphaScreen MITF homodimerization, biotin/His-MITF beads. inhibition, % at 2.6 µM. 16% of 4,700 active. AID 1259372, 2018;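 active = inhibition above a cutoff derived from the DMSO control wells, cut at about 28% in these data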;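 also: 0% = MITF dimer wells with DMSO only; inhibitors lower the bead chemiluminescence by keeping MITF from dimerizing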
# AlphaScreen intf2 = AlphaScreen optical interference compounds, counter-screen for MITF inhibitor project, biochemical, triplicate | shares compounds with MITF inh | LysRS AlphaScreen counterscreen, signal interference | inhibition, % at 2.6 µM | 7.6% of 4,700 active;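 active = inhibition above a cutoff derived from the DMSO control wells, cut at about 30% in these data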
# * = called active by the depositor; . = no result given; ! = a repeat was not active. Rows were chosen to be rich in hits. Some 3.4% of all compounds tested hit in one or more screens of this group.
SMILES,TEAD-YAP inh,FBW7 activator,MITF inh,GPR151 ag,MITF inh conf,AlphaScreen intf2
Cn1nc(Oc2ccc(-c3ccccc3)cc2)c(=O)n(C)c1=O,-8.8,0.0,79.7*,-1.1,15.7,8.7
Cc1ccccc1C(=O)Nc1ccc2c(c1)C(=O)NCCO2,-4.1,0.1,50.9*,0.3,-5.2,-5.3
CC1(C)CC2CC(C)(CN2C(=O)COC(=O)c2ccc(Br)cc2)C1 (stereo not given),4.3,-0.2,8.2,-0.7,.,.
Cc1cc(=O)n(C)c(=O)n1CCCCCCN1CCOCC1,1.5,-0.2,55.2*,0.2,1.5,3.9
CCCCCOc1ccc(OC(=O)c2cccc(C(=O)OC(C)C)n2)cc1,2.2,0.0,2.6,1.8,.,.
O=C(COC(=O)c1ccc(O)cc1)NC1CCCCCC1,-5.8,0.1,-5.8,0.6,.,.
Cc1nc(N)sc1C(=O)N/N=C/c1c(F)cccc1Cl,-10.0,0.2,1.3,-1.6,.,.
COc1ccc(NC(=O)C2C3C=CC4(O3)C2C(=O)N(C2CC2)C4C(=O)NC2CCCC(C)C2C)cc1 (stereo not given),13.9,-0.1,3.3,4.1,.,.
CC(=O)Nc1ccc(C(=O)CSc2nc(O)cc(=O)[nH]2)cc1,-6.9,-0.5,10.3,-1.8,.,.
C=C(C)CNC(=S)Nc1ccccc1,-11.4,0.0,77.1*!,3.9,-8.5,-8.4
COc1ccc(CN2CCN(C3CCC(C)CC3)CC2)cc1 (stereo not given),1.3,0.4,72.6*,-0.5,-4.5,-8.2
Cc1ncc2c(c1CNC(=O)Cc1cccs1)CCN(C(=O)C1(C)CCCCC1)C2,7.0,-0.1,74.0*,-0.8,15.0,9.5
Cc1ccc(-n2cc(C(=O)Nc3ccc(Br)cc3C)c3ccccc3c2=O)cc1C,-1.6,0.0,0.8,-1.4,.,.
CCOc1ccccc1OCCCNCCO,11.5,0.0,57.9*,-0.3,12.7,13.7
Fc1ccccc1CNC1CCN(Cc2ccccc2)CC1,-0.2,0.2,50.8*,-0.5,-11.8,-0.4
CCOc1ccc(C(=O)COC(=O)c2ccccc2[N+](=O)[O-])cc1,-0.6,0.6,4.8,-0.6,.,.
COc1ccccc1CN=c1c([N+](=O)[O-])nn(-c2ccc(Cl)cc2)n1O,-12.6,-0.6,16.1,0.0,.,.
O=S(=O)(NCc1ccccc1)c1cccc(S(=O)(=O)c2ccccc2)c1,-2.2,0.0,-9.8,3.2,.,.
Cc1cccc(NC(=O)CN2CCC(c3nc4ccccc4[nH]3)CC2)c1,10.4,0.1,5.2,-0.9,.,.
CC(C)/C=C/CN1CCc2nnc(CNC(=O)C3CCC(=O)N3)n2CC1 (stereo not given),4.2,-0.1,7.2,-0.9,.,.
COc1ccc(CN2CCN(Cc3cccc(F)c3)CC2)cc1OC,3.3,0.0,63.9*,-1.2,19.2,18.3
O=C(N/N=C/c1cccc(O)c1)c1cnccn1,-6.1,0.0,-1.8,-4.5,.,.
c1cc(-c2cc(NCCCn3ccnc3)nc(-c3ccncc3)n2)ccn1,-15.7,-0.9,71.5*,0.5,33.8*,42.3*
COc1cc(C=C2C(=O)N(C)C(=O)N(C)C2=O)c(O)c([N+](=O)[O-])c1,-0.3,-1.1,1.9,-0.1,.,.
CC(Sc1nc2ccccc2o1)C(=O)O (stereo not given),-25.4,1.5,63.5*,-1.6,3.0,9.9
SMILES,TEAD-YAP inh,FBW7 activator,MITF inh,GPR151 ag,MITF inh conf,AlphaScreen intf2
Cc1csc(NC(=O)CNS(=O)(=O)c2cccc3nsnc23)n1,4.6,0.1,4.7,-0.1,.,.
COc1ccccc1NC(=O)Cn1cnc2sc(C(=O)Nc3cccc(C(F)(F)F)c3)c(C)c2c1=O,0.7,-0.2,-4.5,-0.9,.,.
Nc1ccc(S(=O)(=O)NNC(=O)C(=O)NNc2ccccn2)cc1,-3.8,-0.2,44.5,-0.6,.,.
COc1cc(C(=O)N2CCN(Cc3ccncc3)CC2)cc(OC)c1OC,0.5,0.1,76.4*,-0.8,-9.4,-2.2
c1ccc(CN2CCN(C3CCCCCC3)CC2)nc1,3.9,0.5,66.9*,-0.6,-9.2,14.6
COc1ccc(-c2cnn3ccc(NCc4cccnc4)nc23)cc1OC,17.0,0.0,54.8*,1.0,2.6,5.0
